PriA SSB inh: inhibitors of Klebsiella pneumoniae PriA binding to SSB C-terminal tail, primary screen, biochemical, AlphaScreen; PriA–SSB C-terminal tail interaction (Klebsiella pneumoniae); AlphaScreen SSBct-PriA binding, biotinylated peptide; inhibition, % at 33 µM; hit rate 0.6% among 430,000; AID 1272365, 2023; in the data active means inhibition mostly above about 37%, no sharp cut-off; inactive means mostly below about 20%;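 further: plate controls were negative control peptide for no effect and reference peptide for full effect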
RN4220 kill: growth inhibition of S. aureus RN4220, primary screen, OD600. inhibition, % (test concentration not listed). hit rate 0.33% among 330,000. 16 h. AID 1259311, 2017; in the data active means inhibition above about 85%;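 further: plate controls were untreated cells for no effect and reference antibiotic for full effect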
Sa ugtP lethal: growth inhibition of ugtP-null S. aureus, primary screen, RN4220 ugtP deletion, OD600; AID 1259309, 2017; growth inhibition, % (no concentration beside the values); 16 h; hit rate 0.54% among 330,000; in the data active means growth inhibition above about 68%;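 further: plate controls were untreated wells for no effect and antibiotic for full effect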
An asterisk follows results filed as active; i = inactive; . = no result given. This is a sample that favours compounds with a hit; in the whole collection about 1% have one here.

SMILES	PriA SSB inh	RN4220 kill	Sa ugtP lethal
CCCCCCOC(=O)C[N+](C)(C)CCOC1CC2CCC1(C)C2(C)C (stereo not drawn)	-14	6	34
CC(C)(C)S(=O)(=O)c1cnc(-c2ccccn2)nc1N	-16	3	14
CCCN1CCCc2cc(CCNS(=O)(=O)c3cc(CC)ccc3OC)ccc21	66*	.	.
O=C(Nc1nc(-c2ccccn2)cs1)[C@@H]1CCCN1S(=O)(=O)c1cccs1	91*	.	.
C[C@@H](C(=O)Nc1nccs1)n1nnc2ccccc2c1=O	-9	.	.
CC(=O)Nc1ccc(C=NNc2ccc([N+](=O)[O-])cc2S(=O)(=O)Nc2ccccc2C(=O)O)cc1	-13	-5	18
CN1CCN(N=Cc2cccc(Cl)c2Cl)CC1	11	14	1
CCc1c(C)c(C#N)c2[nH]c3ccccc3n2c1=S	7	93*	92*
C[C@@H](CCc1ccccc1)NC(=O)Cc1csc(Nc2ccccc2)n1	9	.	.
O=C(NCc1ccc2c(c1)OCO2)C1CCCN(c2ccc(-c3ccc(F)cc3)nn2)C1 (stereo not drawn)	-6	.	.
CCOC(=O)N1CCN(C(=O)CSc2ccc(NC(=O)c3ccccc3)nn2)CC1	6	.	.
Cc1cccc(-c2cc(=O)c(C(=O)O)cn2-c2ccc(F)cc2F)c1	-17	5	4
CC1(C)CC(=O)C2=C(C1)NC1=C(C(=O)c3ccccc31)C2c1ccc(Cl)cc1 (stereo not drawn)	36	-12	-20
O=C(c1cc2ccccc2[nH]1)N1CCSCC1	8	.	.
Cc1ccc(OC2CCN(C(=O)CSc3nc4ccccc4o3)CC2)nn1	-6	.	.
CCN(C[C@H]1N[C@@](Cc2ccccc2)(C(=O)OC)[C@H]2C(=O)N(Cc3ccccc3)C(=O)[C@@H]12)C(=O)Nc1ccc(C)cc1	-10	-1	-2
CCOC(=O)N1CCN(C(CC(=O)OC)C(=O)OC)CC1 (stereo not drawn)	76*	.	.
O=C(COC(=O)c1ccc([N+](=O)[O-])s1)Nc1ccc(F)cc1	10	7	7
O=C(NCC[C@H](O)c1ccccc1)C(=O)Nc1ccc(F)cc1F	-13	.	.
CCOc1cc(-c2ccc(N)c(OCC)c2)ccc1N	70*	2	1
N#Cc1ccc(/C=N/NC(=S)Nc2ccc(S(=O)(=O)N3CCOCC3)cc2)cc1	i	.	.
CCOc1cccc(C=NNc2ccc(S(=O)(=O)N(CC)CC)cn2)c1O	-2	20	100*
CN(C)C(=O)N1CCN(c2ccc(-c3noc(C(F)(F)F)n3)cn2)CC1	-13	.	.
C=CCNC1=C(Cl)C(=O)c2ccccc2C1=O	24	95*	90*
CC1(C)Cc2cccc(OCC(=O)NCC(O)c3csc4ccccc34)c2O1 (stereo not drawn)	-34	.	.
SMILES	PriA SSB inh	RN4220 kill	Sa ugtP lethal
CS(=O)(=O)c1ccc2nc(NC(=O)c3ccc4ccccc4c3)sc2c1	0	.	.
COc1ccc(S(=O)(=O)Nc2ccc(C(=O)Nc3nc(-c4ccccn4)cs3)cc2)cc1	95*	.	.
O=C(CSc1nc2ccccc2[nH]1)NN=C/C=C/c1ccccc1[N+](=O)[O-]	1	98*	97*
O=C([O-])c1ccccc1-[n+]1c(-c2ccccc2)cc(-c2ccccc2)cc1-c1ccccc1	.	98*	98*
CC(C)OC(=O)CSc1ccc([N+](=O)[O-])cc1[N+](=O)[O-]	59*	.	.
C[n+]1ccn(CC(=O)c2cccs2)c1	-6	-1	5
O=C(Cc1csc(Nc2ccc(F)cc2)n1)NC1CCCCC1	-9	.	.
O=C(Nc1ccc(Cl)c2ncsc12)c1ccc([N+](=O)[O-])o1	6	.	.
CC(C)c1nc(-c2ccccn2)cs1	7	.	.
O=C1CSC(=N/N=C\c2ccc(-c3ccc([N+](=O)[O-])cc3)o2)N1	-7	.	.
COc1cc(Cc2cnc(N)nc2N)cc(OC)c1OC	-8	98*	100*
CSc1nc(Cl)c(Cc2ccc(OC(C)C)cc2)c(N(C)C)n1	-28	-13	94*
CCCCCc1cc(=O)oc2c(C(CCN3CCCC(C)C3)c3cc(OC)c(OC)c(OC)c3)c(OC)cc(OC)c12 (stereo not drawn)	13	-3	-10
C#CCSc1nnc(C(C)C)c2cnn(-c3ccc(F)cc3)c12	-6	.	.
O=C(CCCc1ccccc1)Nc1cnc(Oc2ccccc2)nc1	-15	.	.
O=C(O)CC(C(=O)O)N1C(=O)/C(=C/c2ccc(-c3nc4ccccc4s3)o2)SC1=S (stereo not drawn)	10	-1	-11
CCOC(=O)N1CCc2c(sc(NC(=O)c3ccc(Cc4ccccc4)cc3)c2C#N)C1	1	.	.
CC(O)(CCc1ccccc1)CNC(=O)C1CC(=O)N(c2ccc(Cl)cc2)C1 (stereo not drawn)	10	.	.
Cc1cccc(CC(=O)NCC(O)Cc2ccccc2)c1 (stereo not drawn)	21*	.	.
CS(=O)(=O)c1ccccc1C(=O)Nc1nnc(-c2ccc(F)cc2)o1	-11	.	.
COc1cccc(-c2cc(C(=O)N3CCN(CCn4ccnc4)CC3)[nH]n2)c1	-4	.	.
Oc1ccc(-c2nc3ccc4ccccc4c3c3c2CCC3)cc1O	12	-4	98*
COc1ccc(NC(=O)CSc2nnc(-c3ccccn3)n2N)cc1	59*	4	-9
Cc1ccc(Oc2nc3ccccc3n3cccc23)cc1	-23	-10	96*
CCCCCNC(=O)C(=O)Nc1ccc(OC)cc1	-25	.	.
CC(C)(C)c1ccc(Cn2ccc(-c3ccc4c(c3)OCO4)n2)cc1	-4	5	93*

Assay outcomes as filed in PubChem BioAssay.
